Out of some 200,000 compounds screened, about 15 (0.007%) were called active. Cut-off read from the data, not from the text of the source: active = displacement above about 50%; inactive = the rest. This excerpt belongs to a sample that is enriched for actives.
The molecules below were run against E3 ubiquitin-protein ligase XIAP (Homo sapiens) (UniProt P98170) (assay: small molecules displacing peptide from XIAP – biochemical, IAP family, fluorescence polarization (AID 1018)). Conditions: XIAP BIR domain, at 20 µM, stronger effect = higher value.
Sequence of E3 ubiquitin-protein ligase XIAP (Homo sapiens) (P98170 whole entry, looked up, the tested form may be a part): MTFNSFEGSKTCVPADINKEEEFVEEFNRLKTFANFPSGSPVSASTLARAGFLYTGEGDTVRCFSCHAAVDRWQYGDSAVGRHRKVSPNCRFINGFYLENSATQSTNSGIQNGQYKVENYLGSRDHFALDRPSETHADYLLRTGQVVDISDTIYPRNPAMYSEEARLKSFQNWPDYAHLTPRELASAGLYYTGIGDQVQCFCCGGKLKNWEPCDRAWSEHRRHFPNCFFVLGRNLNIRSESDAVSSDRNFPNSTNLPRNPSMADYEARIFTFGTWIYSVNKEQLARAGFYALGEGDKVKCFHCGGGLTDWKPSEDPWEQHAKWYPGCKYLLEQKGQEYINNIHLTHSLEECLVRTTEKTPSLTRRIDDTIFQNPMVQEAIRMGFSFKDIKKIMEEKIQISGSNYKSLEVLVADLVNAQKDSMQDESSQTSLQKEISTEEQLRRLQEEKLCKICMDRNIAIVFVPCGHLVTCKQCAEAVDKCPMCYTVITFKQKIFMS

displacement, active:
O=C1c2ccccc2-c2onc3ccc(NCCCn4ccnc4)c1c23 70.1%, O=C(c1ccc2c(=O)n(C3CCCC3)c(=S)[nH]c2c1)N1CCCCCC1 68.1%

displacement, inactive:
Cc1ccc(N/C(N)=N/c2nc(CSc3ccc(C)cc3)cc(=O)[nH]2)cc1 1.1%, Cc1ccccc1N(CC(=O)O)S(C)(=O)=O -4.6%, O=C1c2ccccc2-c2onc3ccc(N4CCCC4)c1c23 -14.9%, CC1CCCN(C(=O)c2ccc3c(=O)n(C4CCCC4)c(=S)[nH]c3c2)C1 (stereo not given) -8.7%, O=C(c1cc(COc2ccc(F)cc2F)on1)N1CCSCC1 -0.5%, S=c1[nH]nc(CN2CCCCC2)n1-c1ccc(Cl)cc1 -9.6%, Cc1nn(CCC#N)c2[nH]c(=O)cc(C(F)(F)F)c12 -4.9%, O=[N+]([O-])c1c(NCCO)cc(N2CCC3(CC2)OCCO3)c2nonc12 -5.3%, Fc1cccc(CSc2nc3ccncc3[nH]2)c1 -5.3%, CCOC(=O)C(=O)Nc1cc(Cl)ccc1C -10.6%, Cc1cc(C(F)(F)F)nn1CC(=O)N(C)c1ccccc1 -1.9%, Cc1ccc(NC(=O)c2cccc(Cl)c2)nc1 -1.6%, Nc1nc(-c2ccco2)nn1S(=O)(=O)c1ccc(Cl)cc1 -2.1%, COc1ccccc1N(C)S(=O)(=O)c1ccc(C(=O)Nc2ccc3nc(C)sc3c2)cc1 1.3%, Cc1cccc(-c2n[nH]c(=S)n2-c2ccccc2)c1[N+](=O)[O-] -3.7%, CC(C)(C)n1nnnc1C(c1ccncc1)N(Cc1ccccc1)Cc1ccco1 (stereo not given) -4.2%, COc1ccc(N(CC(O)CN2CCCCC2)S(=O)(=O)c2ccc(C)cc2)cc1 (stereo not given) -3.7%, O=C(Nc1ccccc1C(F)(F)F)NC1CCCCC1 -2.8%, O=C(O)CCCc1nc(-c2ccccc2)no1 -1.3%, CCN(c1ccccc1)S(=O)(=O)c1cc(C(=O)Nc2ccccc2Cl)ccc1F -5.8%, CC(=C/c1ccc(C(C)C)cc1)/C=N/NC(=O)c1ccncc1 -6.3%, O=[N+]([O-])c1ccccc1OCCCN1CCOCC1 -4.4%, O=C(Cn1cc(CCO)nn1)N1CCNCC1 -26.3%, CCCc1cc(-c2n[nH]c(=S)n2CC)cs1 -5.7%, CCCOC(=O)c1sc2nc3c(cc2c1N)C(=O)CCC3 -6%, CN1CCN(CC(O)COC(c2ccccc2)c2ccccc2)CC1 (stereo not given) -2.7%, CC(=O)Nc1cccc(NC(=O)Nc2cccc(Cl)c2C)c1 -2.6%, Cc1ccc(-n2c(-c3ccccc3)c[n+]3c2CCc2ccccc2-3)c(C)c1 -4.9%, CCCc1cc(=O)[nH]c(SCC(=O)N(CC)C2CCS(=O)(=O)C2)n1 (stereo not given) -4.4%, COc1ccc(NC(=O)OCCN2CCN(Cc3ccccc3)CCC2=O)cc1 -8%, COC(=O)C(NNc1ccccc1C)(NC(=O)c1ccc(F)cc1)C(F)(F)F (stereo not given) -3.9%, COc1cccc(-c2cc(C(=O)NCCCn3ccnc3)c3ccccc3n2)c1 -3%, CCN(CC)CCNC(=O)/C(=C/c1cn(CC)c2ccccc12)NC(=O)c1cc(OC)c(OC)c(OC)c1 -5.1%, COc1ccc(CN2C(=O)c3cccnc3C2Nc2ccc(OC)c(Cl)c2)cc1 (stereo not given) -2%, CN(C)c1nc(N)nc(CSc2nnnn2-c2ccccc2)n1 -5.7%, CCc1ccc(C(=O)COC(=O)CNC(=O)c2ccc(N3C(=O)c4ccccc4C3=O)cc2)cc1 -2.7%, N/C(=N\OC(=O)CCC1CCCC1)c1ccc([N+](=O)[O-])cc1 -1.2%, Cc1cc(OCC(=O)C(C)(C)C)c2c(C)c(C)c(=O)oc2c1 -1.7%
